# Columns and labels:
# Settings in all cases: concentration: 1 μM, replicates: in singlicate; n = 1
# CSNK2A2 = test system: CSNK2A2
# CTK = test system: T1, CTK
# T1 construct: gene MATK
# DAPK1 = test system: DAPK1
# DAPK2 = test system: DAPK2
# DAPK3 = test system: DAPK3
# DCAMKL1 = test system: T2, DCAMKL1
# T2 construct: gene DCLK1
# DCAMKL2 = test system: T3, DCAMKL2
# T3 construct: gene DCLK2
# DCAMKL3 = test system: T4, DCAMKL3
# T4 construct: gene DCLK3
# DDR1 = test system: DDR1
# DDR2 = test system: DDR2
# 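Note: KINOMEscan kinase panel screen.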
Structure (SMILES),%Inh (CSNK2A2),%Inh (CTK),%Inh (DAPK1),%Inh (DAPK2),%Inh (DAPK3),%Inh (DCAMKL1),%Inh (DCAMKL2),%Inh (DCAMKL3),%Inh (DDR1),%Inh (DDR2)
O=C(NCCNc1ccnc(Nc2ccc(F)cc2)n1)Nc1ccc2c(c1)OCO2 [GSK1379882],16%,0%,19%,8%,26%,0%,0%,0%,0%,18%
COc1cccc(C2=C(N(C)c3ccccc3)C(=O)NC2=O)c1 [SB-334865],3%,0%,6%,0%,14%,18%,0%,16%,0%,22%
OCCCNc1nccc(-c2c(-c3cccc(C(F)(F)F)c3)nn3cc(C(F)(F)F)ccc23)n1 [GW630813],27%,0%,0%,0%,3%,40%,0%,0%,15%,40%
COC(=O)c1c(-c2ccccc2)c2cc(Br)ccc2c(=O)n1Cc1ccc(NC(=O)CCC(=O)O)cc1,19%,6%,0%,0%,0%,16%,0%,0%,2%,22%
Cl.NS(=O)(=O)c1cccc(Nc2cc(-c3ccc(F)cc3)n[nH]2)c1 [GW824645],20%,19%,0%,0%,0%,15%,44%,0%,0%,45%
CCC(=O)c1c(-c2ccccc2)c2cc(Cl)ccc2c(=O)n1Cc1cc(S(C)(=O)=O)n(CC(N)=O)n1,4%,0%,0%,0%,6%,24%,2%,0%,0%,0%
Nc1nc(N)c2nc(-c3ccccc3)[nH]c2n1 [SKF-12778],22%,24%,12%,0%,1%,15%,0%,60%,0%,9%
COc1cc(Nc2nccc(N3CCC(NC(=O)C(C)c4ccc(Cl)cc4)C3)n2)cc(OC)c1OC (centres unmarked) [GSK1379757],0%,0%,0%,0%,0%,11%,0%,0%,0%,6%
COC(=O)c1c(-c2ccccc2)c2cc(C)ccc2c(=O)n1Cc1ccccc1,0%,0%,1%,0%,0%,0%,6%,0%,60%,33%
Cc1cccc(-c2cc(-c3c[nH]nc3-c3ccccn3)ccn2)c1 [GW679395],8%,0%,6%,0%,16%,14%,0%,13%,36%,8%
Cc1c(Cn2c(C)nn3c(=O)cc(N4CCO[C@H](C)C4)nc23)cccc1C(F)(F)F [GSK2373690],0%,0%,0%,0%,8%,0%,17%,11%,15%,2%
COc1cc2ncn(-c3cc(OCc4ccncc4)c(C(N)=O)s3)c2cc1OC [GSK336313],29%,0%,8%,0%,10%,4%,0%,55%,0%,0%
COc1cc(Nc2ccnc3ccc(C(F)(F)F)cc23)cc(OC)c1OC [GW577382],62%,8%,0%,4%,26%,5%,0%,2%,0%,23%
COc1ccc(Nc2nccc(N3CCC(NS(=O)(=O)c4ccc(NC(C)=O)cc4)C3)n2)cc1 (centres unmarked) [GSK1379729],18%,0%,0%,0%,6%,10%,0%,53%,13%,26%
O=C(Nc1n[nH]c2nc(-c3ccccc3)c(Br)cc12)C1CC1 [SB-708998],4%,0%,0%,0%,0%,0%,0%,0%,23%,9%
CCn1c(-c2nonc2N)nc2ccccc21 [SB-693162/GW549034],19%,31%,13%,0%,0%,0%,0%,13%,0%,0%
Cc1ccccc1COc1cc(-n2cnc3cc(Cl)ccc32)sc1C(N)=O [GW813349],54%,0%,0%,0%,0%,0%,2%,10%,0%,1%
CCc1ccc(-c2ccc3c(c2)-c2nn(C)cc2S(=O)(=O)N3C)cc1,0%,0%,25%,0%,9%,22%,0%,0%,0%,41%

Structure (SMILES),%Inh (CSNK2A2),%Inh (CTK),%Inh (DAPK1),%Inh (DAPK2),%Inh (DAPK3),%Inh (DCAMKL1),%Inh (DCAMKL2),%Inh (DCAMKL3),%Inh (DDR1),%Inh (DDR2)
CN1C(=O)C(Nc2ccccc2)=C(c2ccccc2)C1=O [SB-300079],0%,28%,0%,0%,0%,22%,0%,0%,0%,37%
CCn1c(-c2ccoc2)nc2cnccc21 [SB-733887],13%,0%,0%,0%,14%,34%,0%,0%,27%,14%
Nc1nc(-c2ccccc2F)c(-c2ccnc3ccccc23)s1 [GW560459],0%,0%,0%,0%,13%,12%,1%,1%,7%,34%
Nc1ncnc2c1ncn2-c1cccc2ccccc12 [SKF-97184],0%,0%,0%,0%,0%,0%,13%,15%,0%,59%
CN(C)c1cc(-c2ccc3c(N)n[nH]c3c2)nc(N)n1 [GSK2219329],11%,0%,0%,0%,0%,9%,0%,0%,0%,0%
COc1ccc(CNC(=O)NC2CCN(c3ccnc(Nc4ccc(F)cc4)n3)C2)cc1 (centres unmarked) [GSK1379706],12%,0%,0%,14%,30%,14%,60%,2%,8%,63%
COc1cc2ncn(-c3cc(OCCCc4ccccc4)c(C(N)=O)s3)c2cc1OC [GSK205189],3%,0%,0%,26%,0%,0%,17%,1%,2%,3%
Nc1n[nH]c2nnc(-c3ccccc3)c(-c3ccccc3)c12 [GW554060],0%,0%,0%,0%,19%,1%,0%,0%,28%,22%
O=C(Nc1n[nH]c2cc(-c3ccccc3F)ccc12)C1CC1 [SB-733371],0%,3%,0%,0%,0%,16%,0%,0%,0%,6%
COc1cccc(C2=C(Nc3cccc(C(=O)O)c3)C(=O)NC2=O)c1 [SB-390770],19%,0%,6%,0%,0%,12%,0%,13%,0%,6%
O=C(NCc1cccs1)c1cc(C(=O)c2c(Cl)cccc2Cl)c[nH]1 [GW823670],0%,0%,0%,8%,22%,14%,18%,2%,26%,0%
Cn1c(=O)c(F)c(Nc2ccc(I)cc2F)c2c(=O)n(OC[C@H](O)CO)cnc21,0%,0%,0%,0%,13%,13%,20%,20%,0%,25%
COc1cc2ncn(-c3cc(OCc4ccncc4Br)c(C(N)=O)s3)c2cc1OC [GW854278],18%,45%,28%,18%,6%,0%,2%,0%,0%,0%
COc1ccc(-c2cc3c(C)nc(N)nc3n([C@H]3CC[C@H](O)CC3)c2=O)cn1,0%,0%,0%,0%,1%,0%,0%,0%,0%,0%
O=c1cc(N2CCOCC2)nc2n(Cc3ccc(F)c(Cl)c3)ccn12 [GSK2297099],6%,0%,23%,0%,23%,0%,0%,0%,10%,0%
Nc1n[nH]c2ncc(-c3ccccc3)cc12 [SB-517081],11%,0%,12%,0%,29%,13%,13%,22%,0%,23%
O=C1NC(=O)C(c2ccccc2)=C1Nc1cccc(O)c1 [SB-390534],0%,4%,0%,0%,0%,6%,0%,0%,0%,0%

# Reference: paper PMC5540273 (PLoS ONE, 2017)
